Screening data from PubChem BioAssay.
TWEAK Fn14 block: inhibitors of TWEAK-Fn14 signaling, primary screen, luciferase reporter cells, uHTS; AID 1159606, 2016; inhibition, % at 10 µM; TWEAK-stimulated Fn14 reporter cells, luciferase luminescence, 8 h; actives 2% (n = 360,000); in the data active means inhibition above about 50%
HIF-2a block: HIF-2a reporter inhibitors, primary screen, luminescence, 786-0 RCC cells. 786-0 RCC cells HIF-2a reporter, luciferase luminescence, overnight. actives 0.72% (n = 360,000). inhibition, % at 18.8 µM. AID 624352, 2012;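 active means inhibition of the luminescence signal of 40% or more relative to plate controls, in a single-dose primary screen at 18.75 µM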
CF NFkB block: inhibitors of PAF-induced NF-kB signaling, primary screen, cell-based, GFP fluorescence, uHTS; KKLEB NF-kB-GFP reporter, GFP fluorescence overnight; inhibition, % at 5 µM; actives 0.86% (n = 360,000);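 active means at least 50% inhibition at 5 µM, scaled per plate between neutral and stimulator controls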;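 further: PAF is a Pseudomonas aeruginosa culture filtrate used as stimulus; plate controls were PAF-stimulated DMSO wells for no effect and unstimulated DMSO wells for full effect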
KKLEB cytotox: cytotoxicity in KKLEB CF airway cells, primary screen, cytotoxicity control for CF NF-kB inhibitor project, cell-based, uHTS, fluorescence assay plates. KKLEB CF airway cells viability, ATPlite luminescence, overnight; hits give low values; cells stimulated with P. aeruginosa culture filtrate. activity change (cytotoxicity), % at 5 µM. actives 0.36% (n = 360,000). AID 602141, 2011;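 active means corrected activity change at or below -50% at 5 µM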
Peg3 promoter: Peg3 promoter-driven luciferase inhibitors, primary screen, cell-based, HeLa, luciferase luminescence | actives 1.7% (n = 360,000) | HeLa PEG-Prom luciferase reporter, overnight | inhibition, % at 20 µM | AID 588405, 2011;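 active means inhibition of at least 50% at 20 µM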
TROY signal inh: inhibitors of TROY-driven NF-kB signaling, primary screen, Q293 LMP1-TROYcd cells, NF-kB luciferase, uHTS; Q293 LMP1-TROYcd NF-kB luciferase reporter, 4 h; actives 0.98% (n = 360,000); inhibition, % at 10 µM;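 active means compounds whose plate-normalised and pattern-corrected inhibition of the luciferase reporter signal at the single screening dose is 50% or more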
* = called active by the depositor; ! = not confirmed by another sample. Most compounds without a hit are left out; they make up all but 3.9% or so of the library.

SMILES | TWEAK Fn14 block | HIF-2a block | CF NFkB block | KKLEB cytotox | Peg3 promoter | TROY signal inh
O=C(N/N=C(\c1ccccc1)c1cccnc1)c1cccc(F)c1 | -0.2 | 3.3 | -22.8 | 11.0 | 52.6* | -50.6
Cc1ccnc(SCc2ccc(C(=O)O)cc2)n1 | 108.5* | 15.0 | -3.3 | -1.0 | -2.4 | -12.5
COc1ccc(C(CCNCc2ccc(N(C)C)cc2)c2ccccc2OC)cc1 (centres undefined) | 2.2 | 17.7 | 18.8 | -7.8 | 59.7* | 5.2
CCOC(=O)N1CCC(=NNC(=O)COc2ccc(OC)cc2)CC1 | 95.9* | 8.3 | 2.0 | 6.1 | -16.5 | -7.5
N#C/C(=C/c1ccc(Sc2nc3ccccc3[nH]2)o1)c1cccc(F)c1 | 10.1 | -8.0 | 7.3 | -20.7 | 36.4 | 54.7*
Cc1ccc(Cc2nc(-c3ccccn3)no2)cc1 | 26.6 | -138.4 | 9.2 | -1.9 | -176.0 | -22.0
O=C(O)c1ccccc1C(=O)Nc1ccc(Oc2ccccc2)cc1 | 57.5* | -4.1 | 11.5 | 3.5 | 3.7 | -8.9
CCCc1cc(=O)n2[nH]cc(-c3ccc(Cl)cc3)c2n1 | 33.2 | 5.4 | 36.4 | -12.5 | 56.8* | 31.4
CCc1nnc(NC(=O)/C=C/c2ccco2)s1 | -49.6 | -161.6 | 0.8 | -32.9 | -142.3 | -0.7
CC(=O)/C=C(/C)NC(Cc1c[nH]c2ccccc12)C(=O)O (centres undefined) | 1.1 | -4.3 | -4.0 | 6.7 | 0.6 | 50.7*!
CNS(=O)(=O)c1ccc2c(c1)NC(=O)C1CCCN21 (centres undefined) | 38.8 | 17.8 | -30.5 | 7.7 | 81.5* | 3.6
CCc1nn(CC(=O)NCCN2CCOCC2)c(=O)c2cc3c(OC)cccc3n12 | 2.6 | 0.2 | -6.7 | -10.9 | -8.4 | 2.8
Cc1ncc(CO)c2cc(C(N)=O)c(=Nc3ccccc3)oc12 | -18.8 | 0.2 | 8.0 | -1.0 | -1.6 | -32.6
c1ccc(-c2ccc3ncccc3n2)cc1 | -8.8 | -232.5 | 4.5 | -8.2 | -261.8 | 52.7*
COc1ccc(C2c3ccc4ccccc4c3Oc3ncn(CCN4CCOCC4)c(=N)c32)cc1OC (centres undefined) | -1.5 | 17.9 | 22.1 | -15.3 | 20.2 | 18.5
O=[N+]([O-])c1ccc(/C=N/n2cnc3ccccc32)s1 | 53.6* | -46.1 | 17.6 | -10.0 | 38.2 | -16.4
CC(C(=O)N1CCOCC1)N1C(=O)C2C3C=CC(C4CC34)C2C1=O (centres undefined) | -6.7 | 6.6 | -3.6 | 4.1 | 17.1 | 7.8
O=C1CC(c2ccccc2)=NN1c1nc(-c2ccccc2)cs1 | -9.3 | -56.9 | 4.4 | -28.5 | -40.1 | 35.3
COc1ccc(-c2cn3ccccc3n2)cc1 | 51.0* | -116.7 | -19.6 | -23.5 | -48.4 | 11.1
CCN1C(=O)[C@H]2[C@H]3CN=C(SCc4ccc(C)cc4)N3[C@@](C)(C(=O)OC)[C@H]2C1=O | 7.6 | 7.2 | -16.3 | 12.7 | -29.4 | -1.4
CCOc1ccc2nc(N3CCC(C(=O)N4CCN(c5ccccn5)CC4)CC3)sc2c1 | 50.8* | -71.1 | -22.2 | 9.1 | -41.2 | 24.8
COc1ccc(-c2nc(NC(=O)c3ccccc3)sc2-c2ccc([N+](=O)[O-])cc2)cc1 | -19.2 | 2.9 | -17.3 | 0.3 | 11.0 | 7.5
Cc1ccc(-n2c(O)c(C=Nc3ccc4c(c3)OCO4)c3ccccc3c2=O)cc1C | 12.4 | -17.4 | 30.1 | -37.8 | 26.8 | 63.3*
OCC[C@H]1C[C@@H](O)[C@H](O)[C@@]2(OCc3ccccc32)O1 | 7.1 | 14.7 | 6.8 | -2.7 | -2.5 | 3.9
COc1ccc(S(=O)(=O)N2c3ccccc3OCC2C)cc1 (centres undefined) | 8.6 | 28.8 | 17.7 | -8.2 | 16.4 | 26.1
SMILES | TWEAK Fn14 block | HIF-2a block | CF NFkB block | KKLEB cytotox | Peg3 promoter | TROY signal inh
CCN(CC)CCOc1ccc(Br)cc1 | 0.4 | 11.4 | -5.2 | -3.8 | 10.3 | -8.3
CCOC(=O)c1c(C2CC2)csc1NC(=O)COC(=O)c1cnc(Cl)c(Cl)c1 | -17.0 | -4.3 | -2.9 | 6.3 | 102.1* | 2.3
CN(C)c1cccc(C(=O)OCC(=O)Nc2ccccc2-c2ccccc2)c1 | -2.1 | 19.1 | 15.6 | -4.1 | -10.3 | 20.8
CC1(C)CC(=O)C/C(=N/Nc2nc3ccccc3s2)C1 | 69.3* | -25.2 | 2.0 | 2.1 | -22.9 | 63.4*
COc1ccc(C(C(=O)NC2CCCCC2)N(C(=O)c2cccs2)c2ccc3c(c2)OCO3)cc1 (centres undefined) | 4.4 | -7.2 | 47.1 | -70.5* | 11.0 | -8.1
Cn1c(=S)oc2ccccc21 | 8.2 | 15.7 | -17.4 | 11.6 | 6.0 | -8.1
CCOC(=O)CSc1ccc(C(=O)N2CCN(C)CC2)cc1[N+](=O)[O-] | -15.3 | 1.5 | -6.9 | 3.7 | 104.2* | 4.6
CC(NCC(O)COc1ccc2ccccc2c1)c1ccccc1 (centres undefined) | -20.6 | 3.1 | 0.0 | 1.7 | 65.9* | -71.2
O=[N+]([O-])c1ccc(O)c(/C=N/Nc2ccccc2Cl)c1 | 11.2 | -276.1 | 41.5 | -19.5 | -178.8 | 69.3*
COc1ccccc1N1CCN(Cc2cc(=O)c(OCC(=O)Nc3ccccc3)co2)CC1 | -6.6 | 1.1 | 10.2 | -3.5 | 3.2 | 1.5
N#Cc1cccc(S(=O)(=O)NCC(=O)NCc2ccc3c(c2)OCO3)c1 | 5.8 | 9.1 | 2.3 | 6.0 | 3.4 | -2.3
O=C(CSc1nc2cc(Cl)ccc2s1)N1CCN(C(=O)c2ccco2)CC1 | 4.2 | 21.9 | -3.7 | -1.6 | 7.2 | -4.5
Cc1ccnc(Nc2nc(-c3ccccc3)cs2)c1 | 52.7* | -231.0 | 12.7 | -14.0 | -327.7 | 7.8
Cc1ccsc1C(=O)OCC(=O)N(C)C1CCCCC1 | 63.0* | -209.0 | 12.6 | -0.7 | -170.6 | 31.9
CCc1cccc(CC)c1NC(=O)COC(=O)C1(c2ccc(Cl)cc2)CCCC1 | 24.3 | 23.7 | -6.2 | -0.5 | 14.1 | 12.8
Cc1ccc(NC(=O)c2noc3c2CCC3)cc1C | 56.2* | -131.0 | -2.6 | -1.4 | -46.6 | 15.1
CCOC(=O)C1CCN(C(=O)Nc2ccc3nccnc3c2)CC1 | -5.6 | -26.0 | -4.9 | 0.8 | -1.5 | -9.3
